From ChEMBL document CHEMBL1157539, “Thousands of chemical starting points for antimalarial lead identification” (Nature, 2010) come the findings set out here.

Common to all, as to format: functional
For assay [1], the system named is Plasmodium falciparum. Briefly: GSK_TCMDC: Inhibition of Plasmodium falciparum 3D7 in whole red blood cells, using parasite LDH activity as an index of growth. Test compounds present at 2uM.
Assay [2] deals with Plasmodium falciparum. Briefly: GSK_TCMDC: Inhibition of Plasmodium falciparum Dd2 in whole red blood cells, using parasite LDH activity as an index of growth. Test compounds present at 2uM.
A further assay has as its system HepG2. The assay can be described thus: GSK_TCMDC: Percent inhibition of human HepG2 cell line. Test compounds present at 10uM.

As for `Cc1nc(-c2cccc(Nc3nccc(NCC(O)c4ccccc4)n3)c2)cs1` (centres undefined), the Inhibition in the assay on Plasmodium falciparum [1] amounted to 99%; with Plasmodium falciparum [2], 82%; with HepG2 it was 43%.

Consider `Cc1cc(O)c(-c2ccc(Oc3ccc(F)cc3)cc2)c(C)n1`, for which the Inhibition with Plasmodium falciparum [1] was 85%; in the assay on Plasmodium falciparum [2], 59%; in the assay with HepG2 it was 0%.

For the compound `CC(C)C[C@H](NC(=O)c1cc2ccccc2s1)C(=O)N[C@H]1CCN(Cc2ccc(OC3CCN(C)C3)c(Cl)c2)C1.O=C(O)C(F)(F)F` (some centres undefined), the Inhibition is 97% with Plasmodium falciparum [1], 65% with Plasmodium falciparum [2] and 68% with HepG2.
